# Test results: the supplement of paper PMC10849652
# Targets with a hit are over-represented here; the source holds about 7,900 in all. About 0.6% of all pairs of compound and target were hits. Unmarked numbers belong to inactive results.
# Compound: CO[C@H]1C[C@@H]2CC[C@@H](C)[C@@](O)(O2)C(=O)C(=O)N2CCCC[C@H]2C(=O)O[C@H]([C@H](C)C[C@@H]2CC[C@H](n3cnnn3)[C@H](OC)C2)CC(=O)[C@H](C)/C=C(\C)[C@@H](O)[C@@H](OC)C(=O)[C@H](C)C[C@H](C)/C=C/C=C/C=C/1C [zotarolimus]
# Assay: log2 fold change, soluble protein after heating vs DMSO (PISA); higher = thermal stabilisation; K562 cells, 10 uM, 30 min; active = over 0.2 and 3.5 SD of the protein, either way, in both replicates (recomputed)
# In short: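 Values are thermal stability changes relative to control samples and are taken from duplicates. They are stated as log2 fold changes. Before quantification by TMTpro 16plex LC-MS/MS with equalised channel sums, K562 cells at 2×10^6 cells/mL were treated with 10 μM compound for 30 min, heated in aliquots for 3 min across 48°C-58°C, pooled, extracted in PBS with 0.5% NP-40 at 4°C, and centrifuged at 21,000xg for 90 min to give the soluble supernatant.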
# UniProt Q14849, sequence (Q14849 whole entry, looked up): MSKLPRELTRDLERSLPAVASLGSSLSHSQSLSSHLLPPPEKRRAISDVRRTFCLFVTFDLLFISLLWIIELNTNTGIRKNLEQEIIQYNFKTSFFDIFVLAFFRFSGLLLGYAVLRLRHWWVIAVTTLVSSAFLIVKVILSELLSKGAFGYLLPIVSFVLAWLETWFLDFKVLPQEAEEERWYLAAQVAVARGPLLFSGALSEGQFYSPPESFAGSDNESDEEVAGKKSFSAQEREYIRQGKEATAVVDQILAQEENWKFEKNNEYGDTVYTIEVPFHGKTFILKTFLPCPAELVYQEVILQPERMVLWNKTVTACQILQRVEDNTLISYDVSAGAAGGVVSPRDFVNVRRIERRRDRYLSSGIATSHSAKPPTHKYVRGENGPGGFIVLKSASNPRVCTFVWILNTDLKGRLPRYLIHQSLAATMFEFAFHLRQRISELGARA
# UniProt Q9NRS6, sequence (Q9NRS6 whole entry, looked up): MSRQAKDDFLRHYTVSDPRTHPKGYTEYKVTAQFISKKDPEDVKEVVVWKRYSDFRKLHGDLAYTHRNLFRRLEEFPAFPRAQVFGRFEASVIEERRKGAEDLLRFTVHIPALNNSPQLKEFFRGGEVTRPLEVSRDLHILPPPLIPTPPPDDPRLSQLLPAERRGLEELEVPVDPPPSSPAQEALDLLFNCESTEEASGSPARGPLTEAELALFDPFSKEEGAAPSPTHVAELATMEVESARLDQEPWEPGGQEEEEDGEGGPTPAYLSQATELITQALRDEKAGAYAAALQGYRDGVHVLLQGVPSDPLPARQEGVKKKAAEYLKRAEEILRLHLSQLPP
# UniProt Q6ZRS2, sequence (Q6ZRS2 whole entry, looked up): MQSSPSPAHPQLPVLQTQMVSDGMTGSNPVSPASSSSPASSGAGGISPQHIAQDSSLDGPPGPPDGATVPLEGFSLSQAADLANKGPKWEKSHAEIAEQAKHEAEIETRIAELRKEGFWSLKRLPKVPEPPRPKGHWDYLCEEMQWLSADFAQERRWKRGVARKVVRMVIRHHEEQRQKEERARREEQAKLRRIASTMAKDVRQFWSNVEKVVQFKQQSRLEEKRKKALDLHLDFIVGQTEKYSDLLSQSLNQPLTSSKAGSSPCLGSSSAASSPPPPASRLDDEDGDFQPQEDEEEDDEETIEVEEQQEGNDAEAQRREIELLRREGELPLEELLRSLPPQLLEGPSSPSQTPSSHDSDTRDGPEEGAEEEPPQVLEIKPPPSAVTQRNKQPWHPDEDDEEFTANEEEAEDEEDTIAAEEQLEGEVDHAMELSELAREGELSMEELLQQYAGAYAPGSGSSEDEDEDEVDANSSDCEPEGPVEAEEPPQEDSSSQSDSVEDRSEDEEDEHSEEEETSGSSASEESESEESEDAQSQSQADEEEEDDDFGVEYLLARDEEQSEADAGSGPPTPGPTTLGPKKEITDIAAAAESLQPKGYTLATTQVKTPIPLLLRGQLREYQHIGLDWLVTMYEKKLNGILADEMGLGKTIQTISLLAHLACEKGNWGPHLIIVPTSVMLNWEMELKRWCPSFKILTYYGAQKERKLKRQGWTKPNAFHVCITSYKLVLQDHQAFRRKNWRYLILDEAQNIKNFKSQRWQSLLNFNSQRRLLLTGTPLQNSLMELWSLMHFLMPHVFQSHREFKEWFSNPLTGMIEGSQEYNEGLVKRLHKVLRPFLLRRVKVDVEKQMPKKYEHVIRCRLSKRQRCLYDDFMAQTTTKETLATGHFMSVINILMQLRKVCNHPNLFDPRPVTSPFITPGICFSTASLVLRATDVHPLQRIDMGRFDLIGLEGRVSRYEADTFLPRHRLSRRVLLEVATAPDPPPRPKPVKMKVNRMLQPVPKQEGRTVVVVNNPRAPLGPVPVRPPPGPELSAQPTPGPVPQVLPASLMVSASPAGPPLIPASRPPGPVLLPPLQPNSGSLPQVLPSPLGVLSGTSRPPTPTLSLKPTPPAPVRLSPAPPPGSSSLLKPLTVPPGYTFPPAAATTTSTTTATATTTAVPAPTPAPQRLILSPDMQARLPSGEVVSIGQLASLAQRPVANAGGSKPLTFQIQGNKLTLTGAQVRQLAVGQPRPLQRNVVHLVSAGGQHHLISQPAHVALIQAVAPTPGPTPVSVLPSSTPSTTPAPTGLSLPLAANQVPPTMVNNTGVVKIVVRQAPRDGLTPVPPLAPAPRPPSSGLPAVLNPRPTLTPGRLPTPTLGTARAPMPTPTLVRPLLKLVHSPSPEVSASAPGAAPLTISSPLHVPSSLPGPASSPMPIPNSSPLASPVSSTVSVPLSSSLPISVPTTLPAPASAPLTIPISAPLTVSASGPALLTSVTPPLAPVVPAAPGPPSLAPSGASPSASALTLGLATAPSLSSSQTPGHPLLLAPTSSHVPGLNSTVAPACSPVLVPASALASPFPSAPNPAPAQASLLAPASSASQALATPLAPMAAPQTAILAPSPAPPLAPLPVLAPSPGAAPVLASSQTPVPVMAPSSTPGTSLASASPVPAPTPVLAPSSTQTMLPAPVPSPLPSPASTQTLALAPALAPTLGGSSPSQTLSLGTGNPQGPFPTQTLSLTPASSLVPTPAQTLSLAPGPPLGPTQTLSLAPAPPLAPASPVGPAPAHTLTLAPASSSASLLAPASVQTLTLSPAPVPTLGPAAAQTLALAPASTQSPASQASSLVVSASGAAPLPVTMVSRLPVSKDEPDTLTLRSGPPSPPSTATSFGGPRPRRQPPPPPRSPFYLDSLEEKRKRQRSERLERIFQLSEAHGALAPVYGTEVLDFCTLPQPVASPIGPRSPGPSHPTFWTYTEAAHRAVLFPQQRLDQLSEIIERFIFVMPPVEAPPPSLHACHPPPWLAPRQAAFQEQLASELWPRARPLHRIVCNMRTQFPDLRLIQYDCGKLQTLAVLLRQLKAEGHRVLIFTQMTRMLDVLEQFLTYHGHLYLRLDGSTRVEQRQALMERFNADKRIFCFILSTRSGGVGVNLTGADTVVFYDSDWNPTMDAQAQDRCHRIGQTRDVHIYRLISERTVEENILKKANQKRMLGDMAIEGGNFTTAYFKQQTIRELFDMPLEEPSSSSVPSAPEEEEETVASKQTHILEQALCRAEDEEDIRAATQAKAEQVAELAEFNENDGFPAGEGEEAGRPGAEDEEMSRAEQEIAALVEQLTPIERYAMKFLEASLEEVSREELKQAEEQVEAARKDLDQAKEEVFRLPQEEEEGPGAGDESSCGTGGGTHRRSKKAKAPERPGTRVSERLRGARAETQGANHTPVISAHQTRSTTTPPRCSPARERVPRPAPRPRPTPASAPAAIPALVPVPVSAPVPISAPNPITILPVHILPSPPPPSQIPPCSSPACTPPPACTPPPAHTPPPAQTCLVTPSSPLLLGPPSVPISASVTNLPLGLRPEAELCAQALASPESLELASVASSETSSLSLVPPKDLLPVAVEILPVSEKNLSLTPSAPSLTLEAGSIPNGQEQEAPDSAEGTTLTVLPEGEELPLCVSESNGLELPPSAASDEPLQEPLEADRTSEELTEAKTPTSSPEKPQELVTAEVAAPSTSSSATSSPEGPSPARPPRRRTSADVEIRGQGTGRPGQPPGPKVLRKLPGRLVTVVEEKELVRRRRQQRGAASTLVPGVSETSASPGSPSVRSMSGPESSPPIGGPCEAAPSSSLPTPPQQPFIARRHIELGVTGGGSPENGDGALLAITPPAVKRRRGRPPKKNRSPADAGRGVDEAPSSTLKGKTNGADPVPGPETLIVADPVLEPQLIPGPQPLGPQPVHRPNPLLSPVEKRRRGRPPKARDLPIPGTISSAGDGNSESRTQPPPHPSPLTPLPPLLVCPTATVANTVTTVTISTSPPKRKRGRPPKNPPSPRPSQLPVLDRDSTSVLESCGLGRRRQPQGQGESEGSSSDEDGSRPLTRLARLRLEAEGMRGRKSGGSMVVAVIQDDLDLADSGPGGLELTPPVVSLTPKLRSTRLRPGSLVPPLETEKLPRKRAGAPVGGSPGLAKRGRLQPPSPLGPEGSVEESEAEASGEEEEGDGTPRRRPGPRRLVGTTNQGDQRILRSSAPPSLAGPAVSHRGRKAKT
# UniProt Q8N0X7, sequence (Q8N0X7 whole entry, looked up): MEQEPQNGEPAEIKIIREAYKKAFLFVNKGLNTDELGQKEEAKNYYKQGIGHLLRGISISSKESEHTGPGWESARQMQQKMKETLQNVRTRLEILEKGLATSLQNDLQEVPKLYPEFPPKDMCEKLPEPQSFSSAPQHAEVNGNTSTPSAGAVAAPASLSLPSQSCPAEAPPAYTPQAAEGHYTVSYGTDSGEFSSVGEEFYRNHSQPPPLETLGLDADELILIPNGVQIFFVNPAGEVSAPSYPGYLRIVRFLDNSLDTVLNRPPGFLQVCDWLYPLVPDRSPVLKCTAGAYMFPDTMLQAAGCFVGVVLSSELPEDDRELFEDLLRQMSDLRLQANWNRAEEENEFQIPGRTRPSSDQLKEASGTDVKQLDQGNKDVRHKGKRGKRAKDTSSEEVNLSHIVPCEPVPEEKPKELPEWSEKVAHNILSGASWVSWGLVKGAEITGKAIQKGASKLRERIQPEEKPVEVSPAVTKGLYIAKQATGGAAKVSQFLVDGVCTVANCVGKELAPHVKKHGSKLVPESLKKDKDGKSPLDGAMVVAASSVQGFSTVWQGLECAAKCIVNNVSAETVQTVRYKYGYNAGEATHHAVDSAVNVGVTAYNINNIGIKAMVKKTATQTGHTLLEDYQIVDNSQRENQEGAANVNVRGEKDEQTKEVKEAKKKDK
# UniProt Q13247, sequence (Q13247 whole entry, looked up): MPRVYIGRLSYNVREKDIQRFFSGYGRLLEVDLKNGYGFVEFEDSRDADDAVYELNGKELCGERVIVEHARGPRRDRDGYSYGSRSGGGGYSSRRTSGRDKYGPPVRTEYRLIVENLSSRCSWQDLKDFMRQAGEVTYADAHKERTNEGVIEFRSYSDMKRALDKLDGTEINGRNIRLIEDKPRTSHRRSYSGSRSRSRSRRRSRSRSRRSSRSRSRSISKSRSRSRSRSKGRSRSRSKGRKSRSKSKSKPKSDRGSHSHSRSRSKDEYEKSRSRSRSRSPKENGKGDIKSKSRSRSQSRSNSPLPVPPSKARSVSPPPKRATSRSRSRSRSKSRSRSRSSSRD
# UniProt Q8N5G0, sequence (Q8N5G0 whole entry, looked up): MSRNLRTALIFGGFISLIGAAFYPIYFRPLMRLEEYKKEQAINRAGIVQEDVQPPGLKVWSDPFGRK
row,Target,log2 fold change
1,SLC44A2 isoform 2 (UniProt Q8IWA5),-0.028
2,STK38L (UniProt Q9Y2H1),0.036
3,SLC35F6 (UniProt Q8N357),0.016
4,SLC27A1 (UniProt Q6PCB7),0.064
5,SRSF6 (UniProt Q13247),-0.118
6,TATDN2 (UniProt Q93075),0.006
7,TENT5C (UniProt Q5VWP2),-0.56 (active)
8,TMBIM1 (UniProt Q969X1),-0.117
9,SNRNP40 (UniProt Q96DI7),-0.015
10,SPART (UniProt Q8N0X7),0.02
11,SRSF4 (UniProt Q08170),0.053
12,SMDT1 (UniProt Q9H4I9),-0.014
13,SNX1 (UniProt Q13596),0.042
14,THADA (UniProt Q6YHU6),-0.008
15,SMARCB1 (UniProt Q12824),0.136
16,TACC2 (UniProt O95359),-0.003
17,SRFBP1 (UniProt Q8NEF9),-0.021
18,SYNE1 (UniProt Q8NF91),0.019
19,STARD3 (UniProt Q14849),-0.004

row,Target,log2 fold change
1,SNX15 (UniProt Q9NRS6),-0.034
2,SRCAP (UniProt Q6ZRS2),-0.02
3,THYN1 (UniProt Q9P016),0.015
4,SURF2 (UniProt Q15527),0.055
5,TANGO6 (UniProt Q9C0B7),0.061
6,SPCS2 (UniProt Q15005),0.018
7,STAM2 (UniProt O75886),-0.018
8,SP100 isoform 4 (UniProt P23497),0.013
9,TM7SF3 (UniProt Q9NS93),-0.042
10,TIMM10B (UniProt Q9Y5J6),0.023
11,TLK1 (UniProt Q9UKI8),0.019
12,SLC30A7 (UniProt Q8NEW0),-0.025
13,TAF6L (UniProt Q9Y6J9),0.049
14,SLC35B1 isoform 2 (UniProt P78383),-0.005
15,STX7 (UniProt O15400),0.027
16,TARS2 (UniProt Q9BW92),-0.006
17,SUPT5H (UniProt O00267),0.042
18,SMIM20 isoform 2 (UniProt Q8N5G0),-0.037
19,TANK (UniProt Q92844),-0.024
